Source: PubChem BioAssay (EPA / NIEHS)
Active and inactive are the calls of the source. Rule for the calls: active = hit-call score of the fitted dose curve at least 0.9, where 1 is the maximum; inactive = score below 0.9.

Legend:
[1] = read-out: catalase (CAT), CAT (gene 847); assay: LTEA_HepaRG_CAT: Life Technologies and Expression Analysis (LTEA) Assay for catalase (CAT) using HepaRG (AID 2283452); settings: mRNA level, 48 h; actives raise or lower the signal
In short: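 HepaRG cells in serum-free induction medium, 0.5% DMSO vehicle, exposed 48 h in duplicate over 8 half-log concentrations from 100 uM. CAT mRNA measured by qRT-PCR, normalized to ACTB, GAPDH, POLR2A; bidirectional fit versus DMSO.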

[2] = read-out: flavin-containing dimethylaniline monooxygenases 3 (FMO3), FMO3 (gene 2328); assay: LTEA_HepaRG_FMO3: Life Technologies and Expression Analysis (LTEA) Assay for flavin-containing dimethylaniline monooxygenases 3 (FMO3) using HepaRG (AID 2283453); settings: mRNA level, 48 h; actives raise or lower the signal;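 for AC50: differentiated human HepaRG liver cells in serum-free induction medium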
In short: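 FMO3 transcript quantified by TaqMan qRT-PCR against three housekeeping genes after 48 h chemical exposure of HepaRG cells. Eight-point half-log series, top 100 uM, 0.5% DMSO vehicle; phenobarbital 1mM induction control; up- or down-regulation fitted.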

[3] = read-out: Cytochrome P450 (CYP1A1), CYP1A1 (gene 1543); assay: LTEA_HepaRG_CYP1A1: Life Technologies and Expression Analysis (LTEA) Assay for Cytochrome P450 (CYP1A1) using HepaRG (AID 2283454); settings: mRNA level, 48 h; actives raise or lower the signal
In short: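 Differentiated HepaRG cells in serum-free induction medium were exposed in duplicate for 48 h to eight half-log concentrations up to 100 uM in 0.5% DMSO. CYP1A1 mRNA was quantified by TaqMan qRT-PCR, normalized to ACTB, GAPDH and POLR2A.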

[4] = read-out: CFLAR gene, CFLAR (gene 8837); assay: LTEA_HepaRG_CFLAR: Life Technologies and Expression Analysis (LTEA) Assay for CFLAR gene using HepaRG (AID 2283455); settings: mRNA level, 48 h; actives raise or lower the signal
In short: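 qRT-PCR read-out (Fluidigm/TaqMan) of CFLAR mRNA, normalized to three housekeeping genes, in differentiated human HepaRG cells after 48 h chemical exposure; 8-point half-log series from 100 uM in 0.5% DMSO; bidirectional curve fitting versus DMSO.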

[5] = read-out: Forkhead box O1 (FOXO1), FOXO1 (gene 2308); assay: LTEA_HepaRG_FOXO1: Life Technologies and Expression Analysis (LTEA) Assay for Forkhead box O1 (FOXO1) using HepaRG (AID 2283456); settings: mRNA level, 48 h; actives raise or lower the signal
In short: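 HepaRG, 48 h exposure, 8-pt half-log series from 100 uM in 0.5% DMSO, duplicates; Fluidigm qRT-PCR mRNA, housekeeping-normalised; bidirectional fit vs DMSO baseline.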

[6] = read-out: growth arrest and DNA damage 45 (GADD45A), GADD45A (gene 1647); assay: LTEA_HepaRG_GADD45A: Life Technologies and Expression Analysis (LTEA) Assay for growth arrest and DNA damage 45 (GADD45A) using HepaRG (AID 2283458); settings: mRNA level, 48 h; actives raise or lower the signal
In short: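 GADD45A expression was measured by TaqMan qRT-PCR against three housekeeping genes (ACTB, GAPDH, POLR2A) after 48 h treatment of HepaRG cells. Eight-point half-log series up to 100 uM in 0.5% DMSO, run in duplicate.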

[7] = read-out: Forkhead box O3 (FOXO3), FOXO3 (gene 2309); assay: LTEA_HepaRG_FOXO3: Life Technologies and Expression Analysis (LTEA) Assay for Forkhead box O3 (FOXO3) using HepaRG (AID 2283459); settings: mRNA level, 48 h; actives raise or lower the signal
In short: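 qRT-PCR readout of FOXO3 transcript, normalized to three housekeeping genes (ACTB, GAPDH, POLR2A); gain or loss fitted against 0.5% DMSO vehicle. HepaRG cells, 48 h chemical exposure, 8-point half-log series, top 100 uM.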

[8] = read-out: ABC Transporter (ABCB1), ABCB1 (gene 5243); assay: LTEA_HepaRG_ABCB1: Life Technologies and Expression Analysis (LTEA) Assay for ABC Transporter (ABCB1) using HepaRG (AID 2283460); settings: mRNA level, 48 h; actives raise or lower the signal
In short: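 HepaRG, 48 h exposure, 8-pt half-log series from 100 uM, 0.5% DMSO vehicle, duplicates. Readout: ABCB1 transcript by Fluidigm TaqMan qRT-PCR, housekeeping-normalized; bidirectional curve fit vs DMSO baseline.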

[9] = read-out: growth arrest and DNA damage 45 (GADD45B), GADD45B (gene 4616); assay: LTEA_HepaRG_GADD45B: Life Technologies and Expression Analysis (LTEA) Assay for growth arrest and DNA damage 45 (GADD45B) using HepaRG (AID 2283461); settings: mRNA level, 48 h; actives raise or lower the signal
In short: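 Differentiated HepaRG cells, plated 48 h then switched to serum-free induction medium, were exposed 48 h in duplicate to eight half-log concentrations from 100 uM in 0.5% DMSO; mRNA quantified by qRT-PCR, normalized to ACTB/GAPDH/POLR2A, bidirectional fit versus DMSO.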

[10] = CEETOX_H295R_TESTO: CeeTox H295R High-throughput Steroidogenesis Assay for Testosterone (TESTO) (AID 2283457); settings: actives raise or lower the signal
In short: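 H295R human adrenal cells in DMEM/F12 with ITS+ and Nu-Serum, exposed to chemicals for 48 h. Testosterone in medium measured by MTBE extraction, reverse-phase HPLC-MS/MS; bidirectional fit versus DMSO baseline. MTT viability checked in same wells.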

Measured: AC50

CO[C@H]1/C=C/O[C@@]2(C)Oc3c(C)c(O)c4c(O)c(c(/C=N/N5CCN(C)CC5)c(O)c4c3C2=O)NC(=O)/C(C)=C\C=C\[C@H](C)[C@H](O)[C@@H](C)[C@@H](O)[C@@H](C)[C@H](OC(C)=O)[C@@H]1C
active: [3] 31.2 µM | [8] 0.442 µM
not listed: [10]
inactive: all other assays above

Cc1c2ccccc2c(C)c2c1ccc1ccccc12
inactive: [10]
active: [1] 48.5 µM | [2] 34.2 µM | [3] 11.9 µM | [4] 40.9 µM | [5] 75 µM | [6] 61.9 µM | [7] 13 µM | [9] 50 µM

NCc1cccc(C2CCN(C(=O)c3ccc(C#Cc4ccccc4F)o3)CC2)c1
inactive: [5] | [7] | [9]
active: [1] 50 µM | [2] 82.7 µM | [3] 12.7 µM | [4] 89.9 µM | [6] 78.9 µM | [8] 50 µM

Cc1cc2c(cc1C(F)(F)F)N(C(=O)Nc1ccc(Oc3cccnc3C)nc1)CC2
active: [1] 46 µM | [2] 46 µM | [3] 3.67 µM | [4] 72.6 µM | [5] 80.9 µM | [6] 78.1 µM
inactive: [7] | [8] | [9]

O=C1CCC(C2CCCCC2)CC1
active: [3] 50 µM
not listed: [1] | [8] | [10]
inactive: all other assays above

CCCOC(=O)c1cc(O)c(O)c(O)c1
active: [3] 10.1 µM
not listed: [2] | [8] | [10]
inactive: all other assays above

Cc1cn([C@H]2C[C@H](N=[N+]=[N-])[C@@H](CO)O2)c(=O)[nH]c1=O
not listed: [8] | [10]
inactive: all other assays above

O=C(O)c1ccccc1-n1cc(C(=O)O)c(=O)c2cc(Nc3c(F)cc(F)cc3Cl)c(Cl)cc21
active: [3] 20.5 µM | [6] 0.00848 µM
not listed: [8] | [10]
inactive: all other assays above

CN(C)C(=O)C1(N2CCCCC2)CCN(CC[C@@]2(c3ccc(Cl)c(Cl)c3)CN(C(=O)c3ccccc3)CCO2)CC1
inactive: [6] | [7]
active: [1] 17.2 µM | [2] 13.7 µM | [3] 24.7 µM | [4] 61.9 µM | [5] 47.2 µM | [9] 29 µM

O=C(O)Cc1cc(I)c(Oc2ccc(O)c(I)c2)c(I)c1
active: [1] 9.92 µM | [2] 91.2 µM | [5] 50 µM | [6] 94.5 µM | [9] 50 µM
inactive: [3] | [4] | [7]

OCCO
active: [7] 12.7 µM
not listed: [8] | [10]
inactive: all other assays above

c1ccc2ccccc2c1
not listed: [8] | [10]
inactive: all other assays above

CC(O)CC(C)(C)O (configuration not stated)
not listed: [8] | [10]
inactive: all other assays above

O=CCCCC=O
not listed: [8] | [10]
inactive: all other assays above

CC/C(=C(/CC)c1ccc(O)cc1)c1ccc(O)cc1
inactive: [3] | [6]
active: [1] 91.7 µM | [2] 92.4 µM | [4] 50 µM | [5] 74.8 µM | [7] 76.9 µM | [9] 68.8 µM

c1ccc2n[nH]nc2c1
not listed: [8] | [10]
inactive: all other assays above

CC1=CC(=O)/C(=C(/C)O)C(=O)O1
not listed: [8] | [10]
inactive: all other assays above

CC(C)(c1cc(Br)c(O)c(Br)c1)c1cc(Br)c(O)c(Br)c1
active: [4] 71.8 µM | [7] 89.2 µM | [9] 74.5 µM
not listed: [8] | [10]
inactive: all other assays above

CC(C)(C)c1csc(-c2cc3cc(OCc4ccccc4CC(=O)O)ccc3o2)n1
active: [1] 28.3 µM | [2] 73.5 µM | [3] 12.2 µM | [4] 73.5 µM | [5] 81.3 µM | [9] 42.6 µM
inactive: [6] | [7]

CCCCCCCCCC(=O)O
active: [3] 70.9 µM
not listed: [8] | [10]
inactive: all other assays above
